Data taken from PubChem BioAssay (NCI).
This is part of a sample that, as a whole, favours compounds with a hit. Of some 83,000 tested, about 20% had one in any assay.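 Values shown are percent growth following 48 h exposure of cells in 96-well plates to a single concentration of compound; below 10 was considered active.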 Calls of active or inactive are those of the source.

How the values were obtained:
Test in all cases: NCI-60 one-dose screen, 48 h (100 = growth as untreated, 0 = no growth, -100 = all killed)
Settings in all cases: 10 µM
NCI-H23 lung = tested on: NCI-H23 lung
NCI-H226 lung = tested on: NCI-H226 lung
NCI-H322M lung = tested on: NCI-H322M lung
NCI-H460 lung = tested on: NCI-H460 lung
NCI-H522 lung = tested on: NCI-H522 lung
786-0 renal = tested on: 786-0 renal
COLO 205 colon = tested on: COLO 205 colon
DU-145 prostate = tested on: DU-145 prostate
K-562 leukemia = tested on: K-562 leukemia
MALME-3M melanoma = tested on: MALME-3M melanoma
RXF 393 renal = tested on: RXF 393 renal
SF-268 CNS = tested on: SF-268 CNS
SF-295 CNS = tested on: SF-295 CNS
SF-539 CNS = tested on: SF-539 CNS
UACC-257 melanoma = tested on: UACC-257 melanoma
M14 melanoma = tested on: M14 melanoma
HOP-62 NSCLC = tested on: HOP-62 NSCLC
HOP-92 NSCLC = tested on: HOP-92 NSCLC
A549/ATCC NSCLC = tested on: A549/ATCC NSCLC
MDA-MB-231 breast = tested on: MDA-MB-231 breast

Measured: growth

Clc1ccc(-c2nnc(-c3cccc4ccccc34)o2)cc1
inactive: NCI-H23 lung 83.6% | NCI-H226 lung 87.6% | NCI-H322M lung 112% | NCI-H460 lung 96.4% | NCI-H522 lung 83.5% | 786-0 renal 110% | COLO 205 colon 101% | DU-145 prostate 114% | K-562 leukemia 104% | MALME-3M melanoma 99.8% | RXF 393 renal 102% | SF-268 CNS 103% | SF-295 CNS 110% | SF-539 CNS 94.8% | UACC-257 melanoma 78% | M14 melanoma 103%

C[N+](C)=c1ccc2nc3c(cc(Nc4ccccc4)c4ccccc43)oc-2c1
inactive: NCI-H23 lung 31.6% | NCI-H226 lung 44.4% | HOP-62 NSCLC 67.6% | NCI-H460 lung 65% | HOP-92 NSCLC 79.5% | NCI-H522 lung 42.3% | A549/ATCC NSCLC 64.4% | 786-0 renal 72.8% | COLO 205 colon 22.6% | DU-145 prostate 55.4% | K-562 leukemia 38.5% | MALME-3M melanoma 28.2% | MDA-MB-231 breast 47% | RXF 393 renal 69.2% | SF-268 CNS 80.3% | SF-295 CNS 59.5% | SF-539 CNS 74.3% | UACC-257 melanoma 38.6% | M14 melanoma 33.9%

O=S(=O)(O)c1cc(O)c2c(N=Cc3ccccc3O)c(S(=O)(=O)O)ccc2c1
inactive: NCI-H23 lung 101% | NCI-H226 lung 101% | NCI-H322M lung 93.7% | NCI-H460 lung 105% | NCI-H522 lung 91.4% | A549/ATCC NSCLC 111% | 786-0 renal 99.8% | COLO 205 colon 119% | DU-145 prostate 109% | K-562 leukemia 96.7% | MALME-3M melanoma 97.9% | MDA-MB-231 breast 127% | RXF 393 renal 105% | SF-268 CNS 102% | SF-295 CNS 81.9% | SF-539 CNS 94.3% | UACC-257 melanoma 111% | M14 melanoma 94.4%

CC(C)(O)C#CC#CC(C)(C)O
inactive: NCI-H23 lung 88.9% | NCI-H226 lung 79.4% | NCI-H322M lung 102% | NCI-H460 lung 104% | NCI-H522 lung 82.5% | A549/ATCC NSCLC 91.5% | 786-0 renal 106% | DU-145 prostate 113% | K-562 leukemia 93.6% | MALME-3M melanoma 107% | MDA-MB-231 breast 105% | SF-268 CNS 106% | SF-295 CNS 95.1% | SF-539 CNS 93.8% | UACC-257 melanoma 94.4% | M14 melanoma 107%

COc1cccc(O)c1O
inactive: NCI-H23 lung 56.3% | NCI-H226 lung 101% | NCI-H322M lung 98.6% | NCI-H460 lung 103% | NCI-H522 lung 79% | A549/ATCC NSCLC 101% | 786-0 renal 88.1% | COLO 205 colon 108% | DU-145 prostate 27% | K-562 leukemia 78.4% | MALME-3M melanoma 67% | MDA-MB-231 breast 85.5% | RXF 393 renal 72.7% | SF-295 CNS 104% | SF-539 CNS 20.6% | UACC-257 melanoma 72.3% | M14 melanoma 44.6%

C=CCOC(=O)C(=O)OCC=C
inactive: NCI-H23 lung 110% | NCI-H226 lung 99.7% | HOP-62 NSCLC 92.7% | NCI-H460 lung 112% | HOP-92 NSCLC 90% | NCI-H522 lung 96.6% | A549/ATCC NSCLC 109% | 786-0 renal 106% | COLO 205 colon 111% | DU-145 prostate 112% | K-562 leukemia 95.1% | MALME-3M melanoma 139% | MDA-MB-231 breast 108% | RXF 393 renal 103% | SF-268 CNS 103% | SF-295 CNS 154% | SF-539 CNS 91.8% | UACC-257 melanoma 102%

N#Cc1ccc(OC(=O)Nc2ccc(Cl)c(Cl)c2)cc1
inactive: NCI-H23 lung 39.6% | NCI-H226 lung 63.7% | NCI-H322M lung 89.4% | NCI-H460 lung 99.8% | NCI-H522 lung 24.5% | A549/ATCC NSCLC 47.2% | 786-0 renal 89.5% | COLO 205 colon 96.3% | DU-145 prostate 72.3% | K-562 leukemia 44% | MALME-3M melanoma 72.9% | MDA-MB-231 breast 93% | RXF 393 renal 91.5% | SF-268 CNS 94.4% | SF-295 CNS 41.4% | SF-539 CNS 91.5% | UACC-257 melanoma 86.2% | M14 melanoma 76.6%

O=[N+]([O-])c1ccc(-c2ncc(-c3ccc(Br)cc3)o2)cc1
inactive: NCI-H23 lung 93.7% | NCI-H226 lung 107% | NCI-H322M lung 110% | NCI-H460 lung 73.4% | A549/ATCC NSCLC 30.5% | 786-0 renal 97.3% | COLO 205 colon 134% | DU-145 prostate 112% | K-562 leukemia 97.3% | MALME-3M melanoma 125% | MDA-MB-231 breast 119% | RXF 393 renal 106% | SF-268 CNS 107% | SF-295 CNS 98.3% | SF-539 CNS 101% | UACC-257 melanoma 74.1% | M14 melanoma 109%
active: NCI-H522 lung -2.2%

C/C(O)=C(\C=N\C(N)=S)C(=O)Nc1ccccc1
inactive: NCI-H23 lung 94.5% | NCI-H226 lung 87.1% | NCI-H322M lung 104% | NCI-H460 lung 99.9% | NCI-H522 lung 83.7% | A549/ATCC NSCLC 100% | 786-0 renal 105% | COLO 205 colon 104% | DU-145 prostate 109% | K-562 leukemia 107% | MDA-MB-231 breast 92.2% | RXF 393 renal 107% | SF-268 CNS 101% | SF-295 CNS 110% | SF-539 CNS 114% | UACC-257 melanoma 97.7% | M14 melanoma 105%
